Bioassay records as filed in PubChem.
PI5P4K alpha inh = blocks human PI5P4K alpha kinase activity; P48426; PI5P4Kalpha enzyme, ADP-Glo luminescence, 60 min; stronger effect = lower value; max response, %; hit rate 1.2% among 330,000; AID 652105; active means max response of -50% or lower; inconclusive means between -30% and -50%; inactive means -30% or higher; further: value at the top dose of about 77 µM; on the % scale 0 is the no-effect control and ±100 the full control effect
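ADP-Glo luminescence end-point after a 60 min room-temperature kinase reaction. PI5P4Kalpha and substrate in HEPES pH 7.4 buffer with EGTA, 0.1% CHAPS and 5% DMSO; ATP at 5 microM final.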
G9a inh = inhibitors of human histone lysine methyltransferase G9a | Potency, µM (series often up to 102 µM), for the others: top-dose activity, negative = inhibition, hits mostly inhibitors | G9a H3K9 monomethylation, AlphaScreen, 2 h | hit rate 8.8% among 350,000 | Q96KQ7; further: potency means the concentration at half of the fitted maximal effect; on the % scale 0 is the no-effect control and ±100 the full control effect; nearly all actives have a fitted effect of over 75% in size
Target sequence (Q96KQ7 913-1193 limits assumed): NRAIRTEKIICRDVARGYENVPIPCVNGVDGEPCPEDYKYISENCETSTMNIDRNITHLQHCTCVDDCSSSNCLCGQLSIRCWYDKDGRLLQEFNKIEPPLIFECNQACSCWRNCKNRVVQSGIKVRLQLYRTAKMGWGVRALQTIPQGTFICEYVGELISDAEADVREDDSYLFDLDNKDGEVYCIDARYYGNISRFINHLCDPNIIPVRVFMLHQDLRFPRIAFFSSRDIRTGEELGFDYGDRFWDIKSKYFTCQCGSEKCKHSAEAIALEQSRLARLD
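Signal arises when biotinylated H3K9 peptide, once monomethylated, bridges streptavidin donor and antibody-captured acceptor beads. Enzyme at 20 nM was preincubated 15 min with test compounds; peptide 500 nM and SAM 20 uM then reacted for 2 h.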
HP1b binding inh = blocks HP1-beta chromodomain binding to methylated histone tails; P83916; AlphaScreen HP1-beta / biotin-H3K9me3 peptide binding; Potency, µM (series often up to 114 µM), inactives show at the highest dose activity change, negative = inhibition, actives largely listed as inhibitors; hit rate 0.56% among 390,000; AID 540317; further: potency means the concentration at half of the fitted maximal effect; nearly all actives have a fitted effect of over 70% in size
Target sequence (P83916 whole entry, looked up): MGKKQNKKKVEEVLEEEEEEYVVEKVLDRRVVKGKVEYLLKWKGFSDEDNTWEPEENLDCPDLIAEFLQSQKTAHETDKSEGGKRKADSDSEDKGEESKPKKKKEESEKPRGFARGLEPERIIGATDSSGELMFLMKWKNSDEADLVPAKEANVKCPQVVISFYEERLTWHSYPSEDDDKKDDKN
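HP1-beta protein (50 nM final) preincubated 30 min at room temperature with biotinylated H3(1-18)K9me3 peptide (50 nM) in PBS pH 7.4, 0.01% Tween-20, then compound added for 30 min. AlphaScreen streptavidin donor/nickel chelate acceptor beads (10 ug/mL final), 30 min dark, luminescence read.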
PLK1 PBD inh = blocks phosphopeptide binding to human PLK1 polo-box domain; P53350; Plk1 PBD binding of FITC phosphopeptide, fluorescence polarization; Potency, µM, for the others: max response, negative = inhibition, usual class: inhibitors; hit rate 2.8% among 360,000; AID 720504; further: potency means the concentration at half of the fitted maximal effect; series mostly up to about 57 µM; on the % scale 0 is the no-effect control and ±100 the full control effect; nearly all actives have a fitted effect of over 65% in size
BAZ2B block = BAZ2B (human) inhibition; Q9UIF8; AlphaScreen BAZ2B-H3K14Ac peptide displacement; Potency, µM (titrated, usually from 114 µM), for the others: at the top dose activity change, negative = inhibition, hits mostly inhibitors; hit rate 4.4% among 360,000; AID 504333; further: potency means the concentration at half of the fitted maximal effect; on the % scale 0 is the no-effect control and ±100 the full control effect; nearly all actives have a fitted effect of over 60% in size
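Complex of BAZ2B and biotin-H3K14Ac (50 nM apiece) forms over 30 min at RT, then faces library compounds up to 110 uM for another 30 min; AlphaScreen beads added, 20 min dark incubation, luminescence read.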
JMJD2A Tudor = JMJD2A Tudor domain (human) inhibition; O75164; AlphaScreen JMJD2A-Tudor / H3K4me3 peptide binding; Potency, µM (top dose mostly 114 µM), inactives show at the highest dose activity change, negative = inhibition, actives largely listed as inhibitors; hit rate 4.4% among 390,000; AID 504339; further: potency means the concentration at half of the fitted maximal effect; on the % scale 0 is the no-effect control and ±100 the full control effect; nearly all actives have a fitted effect of over 50% in size
* = called active by the depositor; ? = inconclusive; nt = not tested or not shown; ! = repeats disagree; [ ] = dose if it differs, or a comment. In the library only some 12% were active in any assay of this set; here they are far more common. Unless noted, the call rests on the fitted dose curve; in most records, active means well fitted curve in the direction sought with a large enough effect; inconclusive means small, poorly fitted or top-dose-only effect, or another doubt; inactive means no such curve, though single readings can be large; an effect the other way counts as inactive or inconclusive.

SMILES | PI5P4K alpha inh | G9a inh | HP1b binding inh | PLK1 PBD inh | BAZ2B block | JMJD2A Tudor
Cc1csc(C(C)NC(=O)c2ccc(OC3CCN(CCc4ccccc4)CC3)cc2)n1 (stereo not drawn) | 2 | -7% | 11% | 30µM* | -23% | -29%
C[C@@H]1CCCCO[C@H](CN(C)C(=O)Cc2ccccc2)[C@H](C)CN([C@@H](C)CO)C(=O)c2cc(NC(=O)Nc3ccc(F)cc3)ccc2O1 | 1 | nt | nt | -9% | nt | nt
O=C(COc1ccccc1)N(Cc1cccnc1)c1nc2ccc(Cl)cc2s1 | nt | -2%[59 µM] | 34% | nt | -2% | -27%
N#Cc1c(N2CCCCC2)nc(N)c2c(N)nc3c(c12)CC(c1ccccc1)O3 (stereo not drawn) | -64* | 19%[59 µM] | 43% | 0% | 5%[57.1 µM] | -14%
COc1ccc(SC[C@H](CC(C)C)N2CCN(CCc3ccccc3)CCC2=O)cc1 | 3 | -49%[59 µM] | 25% | -27% | ? | -27%
O=C(CNC(=O)[C@@H]1Cc2ccccc2CN1)NCc1ccco1 | -5 | 71µM* | 48% | -2% | -12%[57.1 µM] | -17%
O=C(Cn1cnc2sc(-c3ccccc3)cc2c1=O)NCc1ccco1 | -83* | 13µM* | 8.9µM* | 2.7µM* | ? | 3.2µM*
Cc1ccc(C(=O)NCCCc2ccccc2)c(C)c1 | ? | nt | 3% | 24µM* | -8% | ?
S=c1[nH]nc(CCc2ccccc2)n1Cc1ccccc1 | -8 | 3.5µM* | 20% | -9% | 8% | ?
CCCN1CCN(S(=O)(=O)c2ccc3c(c2)CCC(=O)N3)CC1 | -5 | 10%[12.7 µM] | 17% | -3% | -1% | -5%
O=S(=O)(c1ccccc1)c1nc(-c2ccc(Cl)cc2)oc1NCCCN1CCOCC1 | 2 | 45µM* | -21% | -11% | -7% | ?
C[C@H](NC(N)=O)C(=O)Nc1ccc(N2CCOCC2)c(S(=O)(=O)Nc2ccc(Cl)cc2)c1 | ? | 1µM* | ? | 2.7µM* | ? | ?
CN1CCN(c2ccnc(-c3ccc(N(C)C)cc3)n2)CC1 | nt | 19%[0.501 µM] | nt | nt | nt | nt
Cn1c(-c2ccc(S(=O)(=O)N3CCCC3)cc2)csc1=Nc1ccc(Cl)c(Cl)c1 | nt | ? | ? | nt | -29% | 50µM*
CC(C)N(C)CCOC(=O)c1ccccc1Br | -16 | -2%[59 µM] | 19% | 24µM* | 2% | 50µM*
CCOC(=O)N1CCc2c(sc3c2c(=O)n(Cc2ccccc2)c(=O)n3CC(=O)Nc2ccccc2F)C1 | nt | 3%[59 µM] | 23% | nt | -10% | -18%
CC(=O)Nc1cccc(-c2csc(C(O)c3cccc(Cl)c3)n2)c1 (stereo not drawn) | -2 | nt | nt | -11% | nt | nt
Cc1nc2c(cc1C(=O)N/N=C/c1ccc(O)c(O)c1)c(=O)n(C)c(=O)n2C | -24 | ? | -17% | -7% | -25% | 35µM*
COc1ccc(-c2cn(-c3cccc(C)c3)c(=O)[nH]2)cc1OC | -5 | 28µM* | 20% | -23% | ? | -23%
CCc1nc2nc(C)cc(Nc3ccc(Br)cc3F)n2n1 | nt | -32%[59 µM] | 53% | nt | -1% | -17%
CSc1ccccc1NC(=O)CN1C(=O)C2CC=CCC2C1=O (stereo not drawn) | 0 | -3%[0.501 µM] | 36% | 0% | 4% | 2%
O=C(COC(=O)c1cc(-c2ccco2)nc2ccccc12)NCc1ccc2c(c1)OCO2 | -24 | 13µM* | 23% | -22% | -9% | -14%
COc1cc([N+](=O)[O-])ccc1NC(=S)NNC(=O)c1ccc2c(c1)OCO2 | ? | 8.9µM* | ? | ? | ? | 50µM*
O=C(O)c1cn[nH]c1-n1cnnn1 | nt | 50µM* | 15% | -3% | -1% | ?
CCCCCSc1nnc2c(n1)OC(c1ccc(C)s1)N(C(C)=O)c1ccccc1-2 (stereo not drawn) | nt | ? | -8% | nt | -38% | ?
SMILES | PI5P4K alpha inh | G9a inh | HP1b binding inh | PLK1 PBD inh | BAZ2B block | JMJD2A Tudor
COC(=O)c1cc(Cl)ccc1NC(=O)CSc1ncc(S(=O)(=O)c2ccc(Br)cc2)c(=O)[nH]1 | nt | -16%[59 µM] | 6% | nt | 79µM* | -25%
CCC1Oc2ccc(C)cc2N(CC(=O)N2CCN(c3ccc(F)cc3)CC2)C1=O (stereo not drawn) | -1 | 45µM* | 13% | -13% | -23% | ?
OCCN1CCN(CC(O)COc2ccc(-c3ccccc3)cc2)CC1 (stereo not drawn) | -13 | 9%[59 µM] | 12% | -10% | ? | -11%
COc1cccc(C=C(C#N)C(=O)c2ccccc2)c1 | -3 | nt | nt | 2.1µM* | nt | nt
Cc1ccc(C(=O)NNC(=S)NC(=O)COc2ccccc2)cc1 | nt | 1.3µM* | -24% | 27µM* | 11% | 13µM*
O=C(Nc1ccccc1C(F)(F)F)N1CCOc2ccc(Cl)cc21 | nt | ? | 6% | nt | -16% | -27%
CCOc1ccc(N2C(=O)CC(Sc3nc(O)c(CC)c(=O)[nH]3)C2=O)cc1 (stereo not drawn) | -1 | nt | 2% | -2% | nt | -10%
COc1ccccc1NC(=O)CSc1n[nH]c(-c2ccco2)n1 | 1 | nt | -17%[57 µM] | 27µM* | nt | -32%
O=[N+]([O-])c1ccc(N2CCN(Cc3ccccc3)CC2)c2c1no[n+]2[O-] | -8 | nt | nt | 0% | nt | nt
CC(=O)Nc1ccc(C)cc1 | -3 | 0%[0.501 µM] | 53% | -8% | -5% | -12%
Cc1ccc(C)c(OCC(=O)Nc2ccc(N3CCOCC3)cc2N2CCOCC2)c1 | 6 | ? | -34% | 0% | ? | ?
Cc1n[nH]c(=O)n1-c1ccc(C(C)(C)C)cc1 | -3 | 18% | 9% | ? | -1% | -11%[11.4 µM]
O=C(CCc1nc2ccccc2c(=O)[nH]1)Nc1ccc(F)c([N+](=O)[O-])c1 | -15 | 40µM* | 16% | -5% | -25% | -20%
Cc1cccc(NC(=O)CCS(=O)(=O)c2cc3c(cc2Cl)NC(=O)CO3)c1 | -18 | 17% | 13% | 12µM* | -14% | 16µM*
CSc1cccc(NC(=O)C2C3C=CC4(O3)C2C(=O)N(CCN2CCOCC2)C4C(=O)NC2CCCCC2)c1 (stereo not drawn) | -1 | 50µM* | 35% | -6% | -19% | -7%
